Legend:
CHO = assay: % viability of CHO cells (MTT); higher = less toxic; settings: 48 h
In short: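 Viability was given as a percentage of untreated cells and measured colorimetrically by the tetrazolium (MTT) assay. Before this, CHO cells at 10^6 cells/well in 200 µL attached overnight, then received fresh medium containing compound at 2 or 20 µM for 48 h.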

HepG2-A16-CD81 = assay: % inhibition of HepG2 viability (CellTiter-Glo); higher = more toxic; settings: 5 µM;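 further: HepG2-A16-CD81 hepatoma cells plated as in the liver-stage assay but without sporozoites, with DMSO wells as negative and 25 µM puromycin as positive control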
[1] = system: Plasmodium falciparum NF54 stage IV/V gametocytes; assay: % inhibition of gametocyte viability (PrestoBlue); higher = more inhibition; settings: 48 h
In short: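 Values are percent inhibition of gametocyte viability, normalised to vehicle and kill controls in a single run. Stage IV/V NF54 gametocytes (2% gametocytaemia, 5% haematocrit, 100 µL/well) were held with compound at 1 or 5 µM for 48 h at 37 °C, stationary and hypoxic. Viability was read as 612 nm fluorescence on 70 µL of supernatant after a 2 h incubation with 10 µL PrestoBlue.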

[2] = system: Plasmodium falciparum NF54 asexual blood stage; assay: % inhibition of asexual blood stage proliferation (pLDH); higher = more inhibition; settings: 72 h
In short: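 Using 96-well plates, the screen was run twice on separate occasions with Plasmodium falciparum NF54 ring-stage cultures at 1% haematocrit and 2% parasitaemia. Each culture was exposed to compound at 2 or 20 µM for 72 h at 37 °C under a gas mix of 4% CO2, 3% O2 and 93% N2. After incubation, the parasite lactate dehydrogenase assay was read colorimetrically at 620 nm. From this readout, percent inhibition of asexual proliferation was derived against control wells.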

[3] = system: Plasmodium falciparum NF54 stage IV/V gametocytes; assay: % inhibition of gametocyte viability (ATP bioluminescence); higher = more inhibition; settings: 24 h
In short: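 Viability of stage IV/V NF54 gametocytes is given as percent inhibition, normalised to control wells in a single run. Gametocytes enriched on density gradients were seeded at 30,000 per well in 96-well plates with compound at 1 or 5 µM and held at 37 °C for 24 h. ATP was then read with the Promega BacTiter Glo bioluminescence system.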

[4] = system: Plasmodium falciparum NF54 stage IV/V gametocytes; assay: % inhibition of gametocyte viability (luciferase reporter); higher = more inhibition; settings: 48 h
In short: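 Stage IV/V gametocytes of the NF54-Pfs16-GFP-Luc line (2% gametocytaemia, 2% haematocrit) were exposed to compound at 1 or 5 µM. Incubation was 48 h at 37 °C, stationary and hypoxic. Luminescence was read on 30 µL lysate plus 30 µL Promega luciferin substrate on a GloMax-Multi+ reader with 10 s integration. Percent inhibition was normalised to DMSO and kill controls from a single run.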

Compound | % viability of CHO cells (CHO; 2 µM) | % viability of CHO cells (CHO; 20 µM) | % inhibition of HepG2 viability (HepG2-A16-CD81) | % inhibition of gametocyte viability ([1]; 1 µM) | % inhibition of gametocyte viability ([1]; 5 µM) | % inhibition of asexual blood stage proliferation ([2]; 2 µM) | % inhibition of asexual blood stage proliferation ([2]; 20 µM) | % inhibition of gametocyte viability ([3]; 1 µM) | % inhibition of gametocyte viability ([3]; 5 µM) | % inhibition of gametocyte viability ([4]; 1 µM) | % inhibition of gametocyte viability ([4]; 5 µM)
O=C(O)/C=C/C=C/c1cccc(Oc2cc(Cl)cc(Cl)c2)c1 | 97.3% | 110% | -6% | < 0% | < 0% | 30.7% | 41.4% | 3.95% | 2.02% | 9.35% | 0.936%
NC(=O)c1cnc2ccc(S(=O)(=O)c3ccccc3)cc2c1Nc1ccc(O)cc1 | 228% | 58.1% | 6.05% | < 0% | < 0% | 29.7% | 56.5% | < 0% | < 0% | < 0% | < 0%
Nc1cnn(C2OC(CO)C(O)C2O)c(=O)n1 (stereo not drawn) | 109% | 110% | 9.61% | < 0% | 12.5% | 61.7% | 38.4% | 3.6% | < 0% | 4.96% | 6.45%
COc1ccc(CNC(=O)C2CCN([C@H](C)c3cccc4ccccc34)CC2)cc1 | 128% | 70.1% | 0.399% | < 0% | 11% | 79.1% | 64.2% | 8.45% | 8.31% | 12.8% | < 0%
O=C(O)COc1cccc2c1CC[C@](O)(COC(=O)N(c1ccccc1)c1ccccc1)C2 | 92.5% | 105% | -9.51% | 23.2% | 25.8% | 11.3% | -4.41% | < 0% | < 0% | 1.62% | < 0%
COc1ccc(C2CNC(=O)C2)cc1OC1CCCC1 (stereo not drawn) | 95.4% | 125% | -2.26% | < 0% | 12% | 28.3% | 40.1% | < 0% | < 0% | 8.32% | 7.49%
CC[C@@H](CO)NCCN[C@@H](CC)CO | 85% | 50.4% | -1.81% | < 0% | 25% | 42.9% | 37.6% | 0.155% | 0.768% | < 0% | < 0%
Clc1ccc(COC(Cn2ccnc2)c2ccc(Cl)cc2Cl)c(Cl)c1 (stereo not drawn) | 89.6% | 135% | 4.88% | 10.1% | < 0% | 48.6% | 73.4% | < 0% | 20.2% | < 0% | 22.3%
Fc1ccc(-n2cc(Cn3c(-c4cccc(F)c4)nc4ccccc43)nn2)cc1 | 86.4% | 78.7% | -1.61% | < 0% | 43.7% | 9.59% | 83.1% | < 0% | < 0% | < 0% | < 0%
Cc1ncc([N+](=O)[O-])n1CC(C)O (stereo not drawn) | 92.2% | 87.1% | 7.14% | 7.95% | 28.2% | 42.5% | 65.1% | 4.81% | < 0% | 8.84% | 10%
C[C@@H](NC(=O)c1ccccc1-c1ccccc1)B(O)O | 84% | 94% | 7.46% | 10.1% | 30.5% | -8.74% | -3.48% | 3.08% | < 0% | < 0% | < 0%
Nc1nc(N)c2c(Sc3ccccc3)cccc2n1 | 107% | 100% | 13.7% | < 0% | 4.25% | 47.8% | 77.9% | < 0% | 2.83% | < 0% | < 0%
Cc1nc(-c2ccc(C3N(C)c4ccc(F)cc4C(=O)N3c3ccccc3)s2)cs1 (stereo not drawn) | 97.8% | 95.9% | 12.5% | < 0% | -0.427% | 15.3% | 72.5% | < 0% | < 0% | < 0% | < 0%
CC(C)(C)OC(=O)NCc1ccc(C(=O)N[C@H]2CCOC2=O)cc1 | 96.9% | 115% | 14.5% | 5.05% | < 0% | 18.3% | 17.2% | < 0% | < 0% | < 0% | < 0%
CN(C)c1[nH]c(=O)ncc1F | 111% | 104% | 11.9% | < 0% | < 0% | -4.48% | 8.8% | 2.44% | < 0% | < 0% | < 0%
COC(=O)Nc1nc2c(C)cccc2[nH]1 | 101% | 86.1% | -1.33% | < 0% | < 0% | -2.03% | -14% | < 0% | < 0% | < 0% | < 0%
CC(C)Cn1c(=O)n(C)c(=O)c2c(-c3cncn3C)n(Cc3cccc4ccccc34)nc21 | 92.4% | 102% | 8.23% | 3.5% | 22.5% | 85.2% | 118% | < 0% | < 0% | 11.4% | < 0%
O=C1CCC(N2C(=O)c3ccccc3C2=O)C(=O)N1 (stereo not drawn) | 129% | 120% | -2.75% | < 0% | < 0% | 30.6% | 69.3% | < 0% | < 0% | 0.963% | 6.01%
CC1(C)Cc2c(C#N)c(SCCc3ccccc3)nc(N3CCOCC3)c2CO1 | 112% | 112% | -1.4% | 9.17% | 45.1% | 17.3% | 89.2% | < 0% | < 0% | < 0% | 3.41%
CC(C)c1cc2c(cc1S(=O)(=O)O)[C@@]1(C)CCC[C@@](C)(C(=O)O)[C@@H]1CC2 | 93.3% | 109% | 3.51% | 43.4% | 12.4% | 26% | 89% | < 0% | < 0% | < 0% | < 0%
CC1(C)[C@H](C(=O)O)N2C(=O)C[C@H]2S1(=O)=O |  |  |  | < 0% | < 0% | 11.2% | 34.3% | < 0% | < 0% | < 0% | < 0%

From the supplement of paper PMC7801607
